From PubChem
In the library only some 11% were active in any assay of this set; here they are far more common.
Pf growth 48h: inhibits P. falciparum growth in the first generation, 48 h. hit rate 5.9% among 310,000. P. falciparum luciferase growth in erythrocytes, 48 h. Potency, µM (doses to about 28.7 µM), hits mostly inhibitors. AID 504832
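Parasite viability was followed by luminescence of a genomically integrated firefly luciferase. Cultures held 0.1% parasitemia at 2% hematocrit (final), incubated under 5% CO2 at 37 C.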
AMA1-RON2 inh: AMA1-RON2 (P. falciparum) interaction inhibition | AlphaScreen AMA1-biotinylated RON2 peptide binding | Potency, µM (series often up to 58.2 µM), usual class: inhibitors | hit rate 0.2% among 360,000 | AID 720542; note: nearly all actives have a fitted effect of over 45% in size
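AMA1 (3D7) with his tag at 25 nM final met compounds first, then biotinylated RON2 peptide at 25 nM; detection used donor plus acceptor beads, 10 µg/mL apiece, read by AlphaScreen after 30 min at room temperature.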
HCV inh: blocks hepatitis C virus; Huh7.5.1 HCVcc-Cre infection, luciferase reporter, 44 h; Potency, µM (doses to about 41.8 µM), usual class: inhibitors; hit rate 3.4% among 340,000; AID 651820
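Luciferase read-out (15 sec integration) after a 15 min room-temperature substrate step quantifies HCVcc-Cre infection. Cells, 1,000 per well, had compound added 4 h post-plating, then virus at ~0.5 moi, and were cultured 44 h.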
Pf growth 96h: inhibits malaria parasite growth, 96 h; Potency, µM (highest dose often 28.7 µM), actives largely listed as inhibitors; hit rate 6.9% among 320,000; AID 504834; P. falciparum luciferase reporter growth, 96 h
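P. falciparum expressing integrated firefly luciferase grown in erythrocytes (2% hematocrit, 0.05% parasitemia final) with compounds for 96 hours at 37 C, 5% CO2. Growth inhibition read as loss of luminescence after adding luciferase detection reagent.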
Large screens that a line does not name were inactive; ! = repeats disagree. Calls come from the whole dose curve; as a rule, active = well fitted curve in the direction sought with a large enough effect; inconclusive = small, poorly fitted or top-dose-only effect, or another doubt; inactive = no such curve, though single readings can be large; an effect the other way counts as inactive or inconclusive.

CC1CCCN(C(=O)N2c3ccccc3Sc3ccccc32)C1 (stereo unspecified)	Pf growth 96h inconclusive (no result: Pf growth 48h)
CC12CCC(C/C1=N\N=C1\NC(=O)/C(=C\c3cccc(Br)c3)S1)C2(C)C (stereo unspecified)	Pf growth 48h inconclusive, Pf growth 96h 13µM
S=C(Sc1ccc(Cl)cc1)Sc1ccc(Cl)cc1	Pf growth 48h 6.6µM, Pf growth 96h inconclusive (no result: AMA1-RON2 inh, HCV inh)
NS(=O)(=O)c1cc(C(=O)N=Nc2c(O)[nH]c3ccccc23)ccc1Cl	Pf growth 48h 10.4µM, Pf growth 96h 1.47µM
Cc1cc(NC(=O)C2CCCC2)n(-c2nc3ccccc3[nH]2)n1	Pf growth 48h 8.3µM, Pf growth 96h 10µM
COc1ccc([N+](=O)[O-])c(OC)c1C(=O)NC(=O)Nc1c(F)c(F)c(F)c(F)c1F	Pf growth 96h 4.65µM (no result: Pf growth 48h)
COC(=O)c1ccccc1S(=O)(=O)N1CCC(C(=O)OCC(=O)c2ccccc2OC)CC1	Pf growth 48h 10.4µM, Pf growth 96h inconclusive
Cc1cc(C)nc(NS(=O)(=O)c2ccc(NC(=O)CCC(=O)O)cc2)n1	none (no result: Pf growth 48h, Pf growth 96h)
CC1=C(C(=O)N(C(C)C)C(C)C)CC(CC(=O)NCc2cccc3ccccc23)C(=O)N1Cc1ccc(F)cc1 (stereo unspecified)	none (no result: Pf growth 48h, HCV inh, Pf growth 96h)
CC(C)c1ccc(NC(=O)C[n+]2ccn(C3=C([O-])c4ccccc4C3=O)c2)cc1	none
c1ccc(OCCOc2ccccc2-c2nnco2)cc1	Pf growth 96h 5.2µM
CNc1c2cccc(C)c2nc2c(C(=O)NCCN(C)C)cccc12	HCV inh 1.41µM (no result: Pf growth 48h, Pf growth 96h)
Cc1ccc(C)c(OCCCCn2ccnc2)c1	HCV inh inconclusive, Pf growth 96h 13µM (no result: Pf growth 48h)
COCCN(CC(=O)Nc1cccc(C)c1C)C(=O)Cn1c(=O)cnc2ccccc21	none
CCc1sc(C(=O)Nc2nccs2)cc1C	none
Cc1ccc(-n2nc3c(c2NC(=O)C(C)C)CS(=O)(=O)C3)c(C)c1	Pf growth 48h 0.0147µM, Pf growth 96h inconclusive
CC(C)OC(=O)c1ccc(NC(=O)Cn2c(-c3nonc3N)nc3ccccc32)cc1	Pf growth 48h 10µM, Pf growth 96h 8.3µM
c1nc(N2CCNCC2)c2sc3nc(N4CCOCC4)c4c(c3c2n1)CCC4	none (no result: AMA1-RON2 inh, HCV inh)
O=C(O)C1NCCc2ccccc21 (stereo unspecified)	Pf growth 48h inconclusive
CNc1nc(Nc2ccc(C(=O)OC)cc2)c2sccc2n1	none (no result: Pf growth 48h, HCV inh, Pf growth 96h)
COc1ccc(OCCCc2c(C)n[nH]c2C)cc1	Pf growth 96h 9.3µM (no result: Pf growth 48h)
COc1cc(/C=N/N=C2/SCC(=O)N2c2ccc(O)cc2)ccc1O	Pf growth 96h inconclusive
CN(C1CCCCC1)S(=O)(=O)c1ccc(C(=O)O)cc1	Pf growth 96h 11.7µM (no result: Pf growth 48h)
CN(C)CCCNc1nc(-c2ccc(Cl)cc2)nc2ccccc12	Pf growth 48h 10µM, HCV inh inconclusive
Clc1ccc(C#Cc2cccnc2)cc1	none
CCCCC[n+]1ccn(-c2nc3ccccc3nc2[N-]S(=O)(=O)c2ccc(C)cc2)c1	Pf growth 96h inconclusive
Cc1c(Cl)cccc1NC(=O)Nc1cc(C(C)(C)C)on1	Pf growth 48h 10.4µM, HCV inh 10µM, Pf growth 96h inconclusive
O=C(CC(C(=O)N1CCc2ccccc21)n1ccnc1)NCc1ccccc1 (stereo unspecified)	none (no result: Pf growth 48h)
COc1ccc([C@H]2C[C@@H](O)[C@H](n3cc(COC(=O)c4ccccc4)nn3)CN2C(=O)c2cccs2)cc1	none (no result: Pf growth 48h, HCV inh, Pf growth 96h)
Cc1ncc(CO)n1Cc1ccc(Cl)cc1	none (no result: Pf growth 48h, HCV inh, Pf growth 96h)
Cc1cc(C)cc(OCCCn2ccnc2)c1	Pf growth 96h 4.7µM
CCc1ccc(C(c2c(C)nn(-c3ccccc3)c2N)c2c(C)nn(-c3ccccc3)c2N)cc1	Pf growth 48h 8.3µM, AMA1-RON2 inh inconclusive, HCV inh inconclusive, Pf growth 96h inconclusive
Cc1[nH]c(-c2ccc(F)cc2)cc1C(=O)N1CCN(c2ccccc2F)CC1	HCV inh inconclusive, Pf growth 96h 3.7µM
CN(C1CCCCC1)S(=O)(=O)c1ccc(NC(=O)CCC(=O)O)cc1	Pf growth 96h inconclusive
COc1cc(/C=C(/C#N)c2nc3ccccc3[nH]2)ccc1OCC(=O)Nc1ccccc1C	Pf growth 48h inconclusive, Pf growth 96h 1.47µM
COc1ccc(OC)c(-c2csc(N(Cc3ccco3)C(=O)c3cccs3)n2)c1	Pf growth 48h 9.3µM, AMA1-RON2 inh inconclusive, HCV inh 13µM, Pf growth 96h inconclusive
Nc1ccc(C2(c3ccc(N)cc3)c3ccccc3-c3ccccc32)cc1	HCV inh 8.9µM
Nc1ccc(C2(c3ccc(N)cc3)c3ccccc3C(=O)c3ccccc32)cc1	none (no result: Pf growth 48h, Pf growth 96h)
CCOc1ccccc1NC(=O)N1CCC(c2nc3ccc(C)cc3[nH]2)CC1	none (no result: HCV inh)
CCOC(=O)c1sc(N2C(=O)C(O)=C(C(=O)c3ccc(C)o3)C2c2ccc(OC)c(OC)c2)nc1C (stereo unspecified)	none
CCNC(=S)N1CCC(C(O)(c2ccccc2)c2ccccc2)CC1	Pf growth 96h inconclusive
CCN(CC)S(=O)(=O)c1ccc(C)c(NC(=O)/C=C/c2cccs2)c1	HCV inh 10µM
COc1ccc(NC(=S)N2CCCC(c3nc4ccc(C)cc4[nH]3)C2)c(OC)c1 (stereo unspecified)	HCV inh inconclusive
C[N+](C)(C)CCN(Cc1ccc(Cl)cc1)c1ccccn1	Pf growth 48h 6.6µM, Pf growth 96h 2.3µM
COc1cc(NC(=S)N2CCC(C(O)(c3ccccc3)c3ccccc3)CC2)cc(OC)c1	HCV inh inconclusive, Pf growth 96h 2.1µM
CC1CCN(c2cc(N3CCOCC3)c([N+](=O)[O-])cc2F)CC1	Pf growth 48h inconclusive, Pf growth 96h 15µM
Cc1nn(CSc2c(F)c(F)c(F)c(F)c2F)c(C)c1[N+](=O)[O-]	HCV inh inconclusive
CC1CCCC(NC(=O)CCS(=O)(=O)c2cc3c(cc2Cl)NC(=O)CO3)C1C (stereo unspecified)	none
O=C(Cn1cc(SCc2cccc(Cl)c2)c2ccccc21)N1CCOCC1	none
NC(=Nc1ccccc1)NN=Cc1c[nH]c2ccccc12	HCV inh inconclusive (no result: Pf growth 48h, Pf growth 96h)
CCOC(=O)C1(C(F)(F)F)N=C(c2cccnc2)OC(N2CCCCC2)=N1 (stereo unspecified)	Pf growth 48h inconclusive
COc1ccc(OC)c(CN2C(=O)CN(S(C)(=O)=O)CC2(C)C(=O)Nc2c(C)cccc2C)c1 (stereo unspecified)	none (no result: Pf growth 48h, HCV inh, Pf growth 96h)
COc1cccc(N2CCN(CC(=O)Nc3ccccc3C(=O)NCCc3ccccc3)CC2)c1	Pf growth 48h inconclusive, HCV inh inconclusive, Pf growth 96h inconclusive
CC1CCC(C(C)C)C(OC(=O)C[n+]2cc(-c3ccc(Cl)cc3)n3c2CCC3)C1 (stereo unspecified)	Pf growth 48h inconclusive, Pf growth 96h inconclusive
